{"source": "PubChem BioAssay AID651949", "about": "(Broad Institute, 2012)", "note": "Measured potencies and affinities stand elsewhere. Calls of active or inactive are those of the source.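 How the source made its calls: active means compounds lowering cell ATP signal whose fitted half-maximal concentration is at most twice the top tested dose; inconclusive means flat curve with 30 to 70% signal loss, or poor fit; inactive means the rest.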", "data": [{"assay": "viability loss in HEK293T cells – cell-based, CellTiter-Glo luminescence, dry powder, set 6, cytotoxicity control, dose response (AID 651949)", "details": "CellTiter-Glo ATP luminescence, 48 h; series mostly up to 26 µM", "values": [{"smiles": "O=S(Cc1ccccc1)c1nnc(-c2ccccc2)o1", "note": "(centres undefined)", "outcome": "inactive"}, {"smiles": "Brc1ccc(CSc2nnc(-c3ccccc3)o2)cc1", "outcome": "inactive"}, {"smiles": "O=S(=O)(Cc1ccccc1)c1nnc(-c2ccccc2)o1", "outcome": "inactive"}, {"smiles": "c1ccc(CCc2nnc(-c3ccccc3)o2)cc1", "outcome": "inactive"}, {"smiles": "Clc1ccc(-c2nnc(SCc3cn(-c4ccccc4)nn3)o2)cc1", "outcome": "inactive"}, {"smiles": "c1ccc(-c2nnc(SCc3ncco3)o2)cc1", "outcome": "inactive"}, {"smiles": "FC(F)(F)c1ccccc1CSc1nnc(-c2ccccc2)o1", "outcome": "inactive"}, {"smiles": "COCCOCCSc1nnc(-c2ccccc2)o1", "outcome": "inactive"}, {"smiles": "COc1ccccc1-c1nnc(SCc2ccccn2)o1", "outcome": "inactive"}, {"smiles": "FC(F)(F)CNCCSc1nnc(-c2ccccc2)o1", "outcome": "inactive"}, {"smiles": "Fc1ccc(Cn2cc(CSc3nnc(-c4ccc(F)cc4)o3)nn2)cc1", "outcome": "inactive"}, {"smiles": "CS(=O)(=O)c1ccccc1CSc1nnc(-c2ccccc2)o1", "outcome": "inactive"}, {"smiles": "FC(F)(F)Oc1ccc(CSc2nnc(-c3ccccc3)o2)cc1", "outcome": "inactive"}, {"smiles": "Fc1ccc(-c2nnc(SCc3cn(-c4ccccc4)nn3)o2)cc1", "outcome": "inactive"}, {"smiles": "N#Cc1ccc(CSc2nnc(-c3ccccc3)o2)cc1", "outcome": "inactive"}, {"smiles": "CC(C)c1nnc(SCc2ccccc2)o1", "outcome": "inactive"}, {"smiles": "Clc1ccccc1-c1nnc(SCc2ccccc2)o1", "outcome": "inactive"}, {"smiles": "c1ccc(CSc2nnc(-c3ccco3)o2)cc1", "outcome": "inactive"}, {"smiles": "Fc1ccc(CSc2nnc(-c3cccnc3)o2)cc1", "outcome": "inactive"}, {"smiles": "c1ccc(CSc2ncc(-c3ccccc3)o2)cc1", "outcome": "inactive"}, {"smiles": "O=C(Cc1ccccc1)c1nnc(-c2ccccc2)o1", "outcome": "inactive"}, {"smiles": "[O-][n+]1ccccc1CSc1nnc(-c2ccccc2)o1", "outcome": "inactive"}, {"smiles": "FC(F)(F)c1ccc(CSc2nnc(-c3ccccc3)o2)cc1", "outcome": "inactive"}, {"smiles": "N#Cc1ccc(-c2nnc(SCc3ccccc3)o2)cc1", "outcome": "inactive"}, {"smiles": "c1ccc(CSc2nnc(C3CCCCC3)o2)cc1", "outcome": "inactive"}, {"smiles": "Cc1ccccc1-c1nnc(SCc2ccccc2)o1", "outcome": "inactive"}, {"smiles": "c1ccc(CSc2nnc(-c3cccs3)o2)cc1", "outcome": "inactive"}, {"smiles": "FC(F)(F)c1ccc(-c2nnc(SCc3ccccc3)o2)cc1", "outcome": "inactive"}, {"smiles": "Fc1ccc(CSc2nnc(-c3ccccc3)o2)cc1", "outcome": "inactive"}, {"smiles": "c1ccc(-c2nnc(SCCN3CCCC3)o2)cc1", "outcome": "inactive"}, {"smiles": "Fc1ccc(CSc2nnc(-c3ccc(Cl)cc3)o2)cc1", "outcome": "inactive"}, {"smiles": "COc1ccc(CSc2nnc(-c3ccc(Cl)cc3)o2)nc1", "outcome": "inactive"}, {"smiles": "Fc1ccccc1CSc1nnc(-c2ccccc2)o1", "outcome": "inactive"}, {"smiles": "Clc1ccccc1CSc1nnc(-c2ccccc2)o1", "outcome": "inactive"}, {"smiles": "Clc1cccc(-c2nnc(SCc3ccccc3)o2)c1", "outcome": "inactive"}, {"smiles": "FC(F)(F)Oc1ccccc1-c1nnc(SCc2ccccc2)o1", "outcome": "inactive"}, {"smiles": "O=S(Cc1cn(-c2ccccc2)nn1)c1nnc(-c2ccc(Cl)cc2)o1", "note": "(centres undefined)", "outcome": "inactive"}, {"smiles": "c1ccc(-c2nnc(SCc3cscn3)o2)cc1", "outcome": "inactive"}, {"smiles": "c1ccc(CSc2nnc(-c3cscn3)o2)cc1", "outcome": "inactive"}]}]}
